This excerpt belongs to a sample that is enriched for hits.
Tgondii IFNg = blocks Toxoplasma gondii growth in the presence of IFN-gamma; Toxoplasma gondii growth in IFN-gamma-treated host cells; hits give low values; activity change, negative = inhibition, % (concentration not given with the values); 69,000 tested, 3.8% active; AID 1259416; in the data active = activity change below about -70%, passing the limit was not always enough;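 note: host cells are HeLa cells infected with Toxoplasma gondii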
The depositor's hits bear a star; i = inactive; ! = a repeat was not active.

SMILES	Tgondii IFNg
CC12CCC3C4CCCC=C4CCC3C1CCC2O (stereo not drawn)	-59
COc1cccc(CNC(=O)c2cc3cccnc3n(Cc3ccccc3F)c2=O)c1	14
C#CC1(O)CCC2C3CCC4=CC(=O)CCC4(C)C3CCC21C (stereo not drawn)	-43
c1ccc(OC[C@@]23COC[C@@H]2CN(Cc2ccoc2)C3)nc1	-3
O=C(O)CN1CCCC2(CC(c3ncc(F)cn3)CO2)C1 (stereo not drawn)	65
c1cncc(C2CCCN2)c1 (stereo not drawn)	13
O=C(NCc1cccs1)c1cc2cccnc2n(Cc2ccccc2)c1=O	-62
Cc1ccc(-n2nccn2)c(C(=O)N2CCN(c3nc4cc(Cl)ccc4o3)CC[C@H]2C)c1	6
O=C(Nc1cccc(Cl)c1)c1c(O)c2cccnc2n(Cc2ccccc2)c1=O	146
NC(=O)c1cn(C2OC(CO)[C@H](O)[C@@H]2O)c2ncnc(N)c12 (stereo partly drawn)	-83*
CC(C)N(C)CC1COC2(CNCCOC2)C1 (stereo not drawn)	-8
C=CCOC1C2CCC1N(Cc1cccc(C)n1)CCO2 (stereo not drawn)	-71*
Cc1c(C(N)=O)ncn1Cc1ccc(Cl)cc1	-22
C[C@]12[C@H](O)CC3C(CC[C@@H]4C[C@@H](O)CC[C@]34C)[C@@]1(O)CC[C@@H]2C1=CC(=O)OC1 (stereo partly drawn)	-79*
c1cnc2c(c1)CNCCN2Cc1ccncc1	-2
COCCN1CCOCC2(CCCN(C(=O)c3cccnc3)C2)C1 (stereo not drawn)	-16
CCN(CC1CCOCC1)C1CCCNC1 (stereo not drawn)	0
C[C@]12CC/C(=N\OCCN)C[C@@H]1C(=O)C[C@@H]1[C@@H]2CC[C@]2(C)C(=O)CC[C@@H]12	-34
Cn1cccc1C(=O)N1C[C@H]2CN(Cc3cccnc3)C[C@H]2C1	-6
Cc1ccc(NC(=O)c2cc3cccnc3n(Cc3ccc(F)cc3)c2=O)c(C)c1	-9
CC(C)(C)NCC(O)c1ccc(O)cc1Cl (stereo not drawn)	-11
C[C@@H]1C(=O)NC[C@@H]2CN(CC3CC3)C[C@@H]21	-29
O=c1[nH]c2ccccc2n1C1CCN(CCCC(c2ccc(F)cc2)c2ccc(F)cc2)CC1	-95*!
CNC(=O)C1=NOC2(CCN(Cc3ccccn3)C2)C1 (stereo not drawn)	-45
O=C(c1cscn1)N1CCC2(CN(Cc3cccnc3)C2)C1	-1
SMILES	Tgondii IFNg
O=C(NCc1ccccc1F)c1c(O)c2cccnc2n(Cc2ccccc2)c1=O	-112*
C=CCN1CCN(S(=O)(=O)C2CC2)Cc2cccnc21	-7
Cc1noc(C)c1CN1CC2CC(C1)N(Cc1ccco1)C2 (stereo not drawn)	-13
Fc1cc(F)c2c(c1)[C@H]1C=CC[C@H]1C(c1cccnc1)N2 (stereo partly drawn)	-74*
CN1CCO[C@H]2CCN(C(=O)C3CC=CC3)C[C@H]21	202
CC(=O)C1CCC2C3CCC4CC(=O)CC[C@]4(C)C3CCC12C (stereo partly drawn)	-4
C[C@@H]1CN(Cc2cccs2)C[C@]12CCN(c1cccnc1)C2=O	3
c1ccc(CN2CCC3OCCCC3(COCC3CC3)C2)nc1 (stereo not drawn)	-8
Cn1cc(CN2CC[C@H]3[C@@H]2CCN3C(=O)Cc2ccc(F)cc2)cn1	0
Cc1nc(CN2CCC3(CC2)C(=O)Nc2ccccc23)cs1	i
O=C(NCc1ccco1)c1cc2cccnc2n(Cc2ccccc2)c1=O	-45
Cc1ccc(CNC(=O)c2cc3cccnc3n(Cc3ccccc3)c2=O)cc1	53
Fc1ccc(C(OCCN2CCN(CCCc3ccccc3)CC2)c2ccc(F)cc2)cc1	14
Cn1cc(N2C(=O)CC[C@@H]3[C@@H]2CCN3Cc2ccccn2)cn1	14
C/C(=C\c1ccco1)CN1CCC2(CCNCC2)C1	9
CCCCCCC(C)(C)c1ccc(C2CC(O)CCC2CCCO)c(O)c1 (stereo not drawn)	-79*
CC(C)(C)C(=O)Nc1ccc(Cl)cc1C(=O)c1ccccc1	-8
COC(=O)c1cccc(CN2CCO[C@@H]3CCCC[C@H]32)n1	-5
C[C@]12CCC3[C@@H](CC[C@@H]4C[C@H](O)CC[C@]34C)[C@@H]1CCC2=O (stereo partly drawn)	37
Cc1ncc(CN2CC[C@@H]3OCCN(Cc4ccncc4)[C@@H]3C2)[nH]1	-30
CC1OC(OC2CC(O)C3(CO)C4C(O)CC5(C)C(C6=CC(=O)OC6)CCC5(O)C4CCC3(O)C2)C(O)C(O)C1O (stereo not drawn)	-81*
COc1cc2c(cc1OC)[C@@H]1C(=O)c3ccc(OC)c(CC=C(C)C)c3O[C@@H]1CO2	21
COCCNC(=O)C[C@H]1COC[C@@H]2CN(Cc3cc(C)on3)C[C@@H]12	-28
O=C(NCc1ccc2c(c1)OCO2)c1c(O)c2cccnc2n(Cc2ccccc2)c1=O	-77*
Cc1cccc(CN2C[C@H]3OCCN(C)[C@H]3C2)n1	2
SMILES	Tgondii IFNg
COc1ccc(C)cc1CC(=O)N(CCN(C)C)C1CCS(=O)(=O)C1 (stereo not drawn)	-2
CCN1CCOCC2(CCCN(c3nccc(C(F)(F)F)n3)C2)C1 (stereo not drawn)	-13
C=CCN1CCN(Cc2csc(C)n2)Cc2cccnc21	67
CN(C)C(=O)CN1CCO[C@H]2CN(c3ncc(F)cn3)C[C@@H]21	2
COc1ccc(OC)c(NC(=O)c2cc3cccnc3n(Cc3ccccc3)c2=O)c1	25
Cc1cccnc1CN1CC[C@@H]2OCCN(S(=O)(=O)C3CC3)[C@@H]2C1	-9
CN(CCc1ccccc1)C1CCCN(C(=O)Cc2c[nH]c(=O)n(C)c2=O)C1 (stereo not drawn)	2
C[C@]12CC[C@H]3[C@@H](CCC4=CC(=O)CC[C@@H]43)[C@@H]1CC[C@@H]2O	-76*
COC[C@@]12COC[C@@H]1CN(Cc1ccc3ccccc3n1)C2	-41
C[C@@H]1O[C@@H](O[C@H]2CC[C@]3(C=O)C4CC[C@]5(C)[C@@H](C6=CC(=O)OC6)CC[C@]5(O)C4CC[C@]3(O)C2)[C@H](O)[C@H](O)[C@H]1O (stereo partly drawn)	-65
CCS(=O)(=O)NC[C@@]12COC[C@H]1CN(C(C)C)C2	-3
C[C@]12CC[C@H](O)C[C@H]1CC[C@@H]1[C@@H]2CC[C@]2(C)[C@@H](C3=CC(=O)OC3)CC[C@]12O	-85*
CCN1CCN(C(=O)Cc2ccc(Nc3ncc(F)c(Nc4ccc(C(=O)Nc5ccccc5Cl)cc4)n3)cc2)CC1	-73*
COCCN1CCc2c(CNc3ncccn3)cncc2C1	11
O=C(Nc1ccc2c(c1)OCO2)c1c(O)c2cccnc2n(Cc2ccccc2)c1=O	113
O=C(CCCN1CCC2(CC1)C(=O)N(Cc1cccc(F)c1)CN2c1ccccc1)c1ccc(F)cc1	-83*!
O=C(c1ncccc1O)N1CCC2(CC1)NCCNC2=O	-43

Screening results (PubChem BioAssay)
